Results filed as inconclusive are left out. Entries that show only a call come without a potency. The source made the active and inactive calls. Calls follow the shape of the dose curve; as a rule, active = well fitted inhibition curve with a large enough effect; inconclusive = small, poorly fitted or top-dose-only effect; inactive = no such curve, though single readings can be large or run the other way.
Potency is read from the fitted curve at half-maximal effect.

Sequence of Tumor susceptibility gene 101 protein (Homo sapiens) (Q99816 whole entry, looked up, the tested form may be a part): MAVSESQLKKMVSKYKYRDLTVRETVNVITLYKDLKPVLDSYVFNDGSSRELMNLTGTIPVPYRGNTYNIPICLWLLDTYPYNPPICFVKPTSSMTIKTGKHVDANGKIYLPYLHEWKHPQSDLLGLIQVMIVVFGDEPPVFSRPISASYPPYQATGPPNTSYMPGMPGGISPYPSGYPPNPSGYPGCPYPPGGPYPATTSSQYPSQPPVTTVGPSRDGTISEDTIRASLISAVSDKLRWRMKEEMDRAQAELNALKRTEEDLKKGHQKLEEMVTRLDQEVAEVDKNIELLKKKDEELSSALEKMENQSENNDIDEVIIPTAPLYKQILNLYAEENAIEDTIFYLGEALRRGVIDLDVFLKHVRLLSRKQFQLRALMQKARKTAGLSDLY

This experiment has as its target Tumor susceptibility gene 101 protein (Homo sapiens) (UniProt Q99816). Put plainly: qHTS Assay for Iinhibitors of HIV-1 Budding by Blocking the Interaction of PTAP/TSG101: Hit Validation in TR assay. To be noted: Tsg101 binding domain + Texas Red-labeled PTAP peptide, fluorescence polarization, 20 min; series mostly up to 57.5 µM. Put shortly:
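Texas Red-PTAP peptide (50 nM) binding to Tsg101 binding domain (10 uM), both final, in pH 7.5 HEPES buffer, read as polarization after 20 min at room temperature; compounds pinned before peptide addition.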
On to `Cc1cccc2cc(/C=C3\N=C(c4ccccc4)OC3=O)c(N3CCOCC3)nc12`, for which the Potency entry was “inactive”.
Consider `CCCCC(=O)NC1=NC(=O)C(C)(C)S1`, for which the Potency entry is “inactive”.
For `Cn1c(O)c(N=Nc2ccc(F)cc2)c2ccccc21`, the Potency entry was “inactive”.
For the compound `CCOc1ccc(Cn2c3ccc(OC)cc3c3nc4ccccc4nc32)cc1`, the Potency result is “inactive”.
As to `CCc1ccc[n+](-c2[nH]c(=O)sc2/C=N/NC([S-])=Nc2ccccc2)c1`, the Potency entry is “inactive”.
As for `O=C(NC1CC1)c1cccc2c1C(=O)c1ccc(N3CCC(Cc4ccccc4)CC3)cc1S2(=O)=O`, the entry is “inactive”; as for `CNc1c2cccc(C)c2nc2c(C(=O)NCCN(C)C)cccc12`, “inactive”.
As for `CCCn1c(=N)c(S(=O)(=O)c2ccccc2)cc2c(=O)n3cccc(C)c3nc21`, the Potency entry was “inactive”.
To `CCn1cc(C=C2C(=O)c3ccccc3C2=O)c2ccccc21` belongs “inactive”; to `COC(=O)c1c(NC(=O)CC2Nc3cc(C)c(C)cc3NC2=O)sc(C)c1C` (stereo unspecified), 2.91 µM (active).
Take `CC1CCCN(c2nc3ccccc3nc2C(C#N)S(=O)(=O)c2ccccc2)C1` (stereo unspecified): the Potency result was “inactive”.
To `Cc1ccc(NC(=O)/C(C#N)=C(\N)C(Cl)(Cl)Cl)nc1` belongs “inactive”; to `Nc1cnccc1C(=O)O`, “inactive”; to `O=C(c1ccccc1)c1ccc(O)cc1O`, “inactive”.
On to `CC(OC(=O)c1c2c(nc3ccccc13)/C(=C\c1ccc3c(c1)OCO3)CCC2)C(=O)Nc1ccc(S(N)(=O)=O)cc1` (stereo unspecified), for which the Potency result was “inactive”.
For the compound `CCOc1ccc(-c2nn(-c3ccccc3)cc2/C=C2\SC(=S)N(C3CCS(=O)(=O)C3)C2=O)cc1` (stereo unspecified), the Potency result is “inactive”.
For the compound `Cn1nc(-c2ccccc2)c2nc3ccccc3nc21`, the Potency entry was “inactive”.
To `CCN1CCc2c(sc(NC(=O)Nc3ccc(Cl)c(Cl)c3)c2C(N)=O)C1` belongs “inactive”.
To `COc1ccc(Nc2nc(-c3cccnc3)nc3ccccc23)cn1` belongs “inactive”; to `Fc1ccc(C2=CC(c3ccco3)n3ncnc3N2)cc1` (stereo unspecified), “inactive”.
As for `O=c1c(-c2cc3ccccc3o2)[n+]([O-])c2ccccc2n1OCc1ccccn1`, the entry is “inactive”.

The values above are taken from PubChem BioAssay AID651599 (National Center for Advancing Translational Sciences (NCATS), 2012).
